Our source for the growth values is PubChem BioAssay (NCI).

For this test, the system named is HL-60(TB) leukemia. Nature of the test: NCI-60 one-dose screen, 48 h (100 = growth as untreated, 0 = no growth, -100 = all killed). To be noted: 10 µM unless noted.

Values joined by “and” are separate entries in the source; they are usually repeats but may differ in a detail not shown here. Equal values may be shown once. This is part of a sample that, as a whole, favours compounds with a hit. Of some 83,000 tested, about 20% had one in any assay.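 Compound tested at a single concentration for 48 hours in 96-well plates; a percent growth value below 10 was scored as active.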 Active and inactive are the calls of the source.

Regarding `CCN(CC)CCNc1cc(-c2cccc(OC(F)(F)F)c2)nc2ccc(N3CCCC3)cc12`, the growth is -55.4% (active) and -26.1% (active) and 12.6% (inactive).

Take `CCOc1cc(Br)c(C(C)NC(=O)c2cccc(OC)c2)cc1OCC` (stereo unspecified): the growth was 45.7% (inactive).

As to `O=C(c1ccccc1)C1C(=O)N2C(=S)N(c3ccccc3)C(=O)C2C1c1ccc(Cl)cc1` (stereo unspecified), the growth was 100% (inactive).

In the case of `FC(F)(F)c1cccc(Nc2ccccc2)c1`, the growth was 92.7% (inactive).

For `COc1cc(C(=O)c2ccccc2C(=O)O)c(OC)c2c1CCCC2`, the growth is 36.8% (inactive) and 97.1% (inactive).

On to `COc1ccccc1CNCCCN1C(=O)c2ccc3c4c(ccc(c24)C1=O)C(=O)N(CCCNCCCCNCCCCN)C3=O`, for which the growth was -37.8% (active).

In the case of `O=C(Nc1ccc(Cl)c(Cl)c1)Nc1ccccc1O`, the growth is 61.6% (inactive).

On to `COc1ccc(Nc2nnc(SCc3ccccc3F)s2)cc1`, for which the growth was 86% (inactive).

Regarding `Cc1ccc(-c2cc(-c3ccc(Cl)cc3)nc(NC(=O)c3cccnc3)n2)cc1`, the growth is 110% (inactive).

As for `O=C1C(Cl)=C(Nc2ccc(Nc3ccccc3)c(NC3=C(Cl)C(=O)c4ccccc4C3=O)c2)C(=O)c2ccccc21`, the growth is 61.6% (inactive).

Regarding `CCCCCCCCCCCCCCCc1cc(O)ccc1N`, the growth was -45.5% (active) and -6.54% (active).

Turning to `O=C(Nc1ccc(-c2nc3cc4ccccc4cc3[nH]2)cc1)c1cccc(Br)c1`, the growth was 42.3% (inactive).

As to `O=C(NCCO)c1cccnc1`, the growth was 97.1% (inactive).

For the molecule `O=C(O)c1cn(C2CC2)c2cc(N3CCN(C(=O)N(c4ccccc4)c4nc(-c5ccccc5)cs4)CC3)c(F)cc2c1=O`, the growth was -39.9% (active).

For `O=c1[nH]nnc2cc(Cl)ccc12`, the growth was 108% (inactive) and 100% (inactive).

For `Cc1ccc(S(=O)(=O)Nc2ccc(-c3cc(-c4cccc(F)c4)c(C#N)c(N)n3)cc2)cc1`, the growth was -14.9% (active).

Turning to `COc1ccc(/C(=N/O)c2cc(F)c(F)c(OC)c2F)cc1O`, the growth was -5.23% (active).

For the molecule `CN(C)CCCN1c2ccccc2Sc2ccc(Cl)cc21`, the growth is 107% (inactive) and 92.5% (inactive).

As to `COc1ccc(-c2nc(-c3nc4ccc(F)cc4[nH]3)cc3c2[nH]c2ccccc23)cc1`, the growth is 26.1% (inactive).

Regarding `CC(=O)O[C@H]1CC[C@@]2(C)[C@@H](CC[C@@H]3[C@@H]2CC[C@]2(C)C=C(C=O)C[C@@H]32)C1`, the growth is -37.5% (active).

For `O=C(Nc1cccc([N+](=O)[O-])c1)Nc1cccc([N+](=O)[O-])c1`, the growth is 13% (inactive).

Regarding `O=C1c2cc3c(cc2-c2c1c1ccc(Cl)cc1c(=O)n2CCCNCCO)OCO3`, the growth is -64% (active).

On to `COc1ccc(C/C(C)=C(/c2ccc(OCCN3CCCCC3)cc2)c2ccc(OC(=O)NCc3ccccc3)cc2)cc1`, for which the growth is -75.1% (active).

In the case of `Cn1c(/C=C(\C#N)c2ccccc2)nc2c(N3CCOCC3)nc(Cl)nc21`, the growth is -33% (active).

As for `CCN(CC)CCOc1ccc(/C=N/Nc2nc3c([nH]2)c(=O)n(C)c(=O)n3C)cc1`, the growth was 97.3% (inactive) and 115% (inactive).

Take `CC(=O)/C(=C\c1c(-c2ccccc2)[nH]c2ccccc12)S(=O)(=O)c1ccccc1`: the growth is -68.4% (active).

Regarding `Cc1ccc(Nc2c(C(N)=O)cnc3ccc(-c4csc(N)n4)cc23)cc1`, the growth was 109% (inactive).

Consider `CCCCCCNc1cc(C)nc2ccc(OC)cc12`, for which the growth is 63.3% (inactive).

Consider `COc1cc(NCC(=O)Nc2cc(Nc3ccc(C)cc3)ncn2)c(Cl)c(OC)c1Cl`, for which the growth is 77.2% (inactive).

For the molecule `COc1c(CNC(=O)CCl)cc2[nH]c(C)cc2c1CNC(=O)CCl`, the growth is 39.4% (inactive).

Turning to `CCN(CC)CCOc1ccc2c(c1)C(=O)c1cc(OCCN(CC)CC)ccc1-2`, the growth was 94.2% (inactive) and 36.5% (inactive).

Take `Cc1cccc2c3c(sc12)C(c1ccc(Cl)cc1)C(C#N)=C(/N=C/c1ccc(Cl)cc1)O3` (stereo unspecified): the growth is -22% (active).

As to `CC(=O)c1nc(Nc2ccc(C)cc2)sc1C`, the growth was 101% (inactive).

`N#CC1=C(N)Oc2c(sc3c(F)cccc23)C1c1ccc(F)cc1` (stereo unspecified): the growth is 5.96% (active).

As for `Cn1c(=O)c2[nH]c(N/N=C/c3ccccc3Br)nc2n(C)c1=O`, the growth was 106% (inactive).

Take `O=C1C(Cl)=C(NCc2ccco2)C(=O)c2ccccc21`: the growth is 85% (inactive).

As for `COc1cc(/C=C/C(=O)c2ccc(O)c(CN3CCN(c4cc5c(cc4F)c(=O)c(C(=O)O)cn5C4CC4)CC3)c2)cc(OC)c1OC`, the growth is 7.35% (active).

Consider `CCCOc1cc2ccccc2cc1C(=O)Nc1nc(NC)c2c(ccc3nccc32)[nH]1`, for which the growth was -55.2% (active).

Take `COc1ccc(OC)c(NC=O)c1`: the growth is 62.2% (inactive).

On to `O=C(N/N=C/c1ccccc1O)c1ccncc1`, for which the growth is 29.8% (inactive).

As to `Cn1c2nc3ccccc3c-2nc2ccccc21`, the growth is 88.8% (inactive) and 55.2% (inactive).

As for `Nc1c(C(=O)c2ccc(Br)cc2)sc2nc3c(cc12)CCCC3`, the growth is 94.7% (inactive).

As for `O=C(Nc1cccc(C(F)(F)F)c1)Nc1cccc(C(F)(F)F)c1`, the growth was -27.8% (active).

For the molecule `CN(CCn1sc(=O)n(Cc2ccccc2)c1=O)Cc1ccc2c(Cl)cc(Cl)c(O)c2n1`, the growth is 40.7% (inactive).

On to `Cc1ccccc1CNc1ccc(N2CCOCC2)cc1`, for which the growth is 102% (inactive).

For the molecule `Cc1nn(Cc2ccccc2)cc1C(=O)Nc1sc2c(c1C(N)=O)CCC(=O)C2`, the growth was -4.39% (active).

Turning to `O=C(Nc1ccc(Cl)c(Cl)c1)Nc1ccc(Cl)c(Cl)c1`, the growth is -56.8% (active) and 13% (inactive).

Regarding `COc1ccccc1NC(=O)c1sc2nc3c(cc2c1N)C(=O)CCC3`, the growth is 98.6% (inactive).

With `C#CC(C)(O)c1ccc(Cl)cc1` (stereo unspecified), the growth was 109% (inactive).

For `CC(C)(C)c1nn(-c2ccccc2)c2c1C(=O)CSC(c1ccccc1Cl)N2` (stereo unspecified), the growth was -2.32% (active).

`NNCCc1ccccc1`: the growth is 107% (inactive) and 98.2% (inactive).

In the case of `CCN(CC)CC(O)CNc1c2ccc([N+](=O)[O-])cc2nc2cc(OC)c(OC)cc12` (stereo unspecified), the growth was -17.5% (active).

On to `Cc1c(C(=O)NO)sc2ncnc(Nc3ccc(NC(=S)Nc4ccccc4)cc3)c12`, for which the growth was 103% (inactive).

For the molecule `CO[C@]12C=C/C(=C(/C(=O)OCc3cccnc3)C(=O)CCCCCCCC[C@@]3(OC)C=C/C(=C(/C(=O)OCc4cccnc4)C(=O)CCCCCCCC1)O3)O2`, the growth was -20.2% (active).

With `Cc1ccc2c(c1)-c1cc(C)nn1-c1ccc(C#N)cc1O2`, the growth was 69.2% (inactive).

As to `O=S(=O)(NCCCNc1nccc(-c2c(-c3ccc(F)c(O)c3)nc3occn23)n1)c1ccccc1`, the growth was 84.3% (inactive).

In the case of `COc1cc(/C=N/NC(=O)c2cnn3c2NC(c2ccccc2)C3)ccc1OC1CCCC1` (stereo unspecified), the growth was 40.8% (inactive).

Consider `COc1ccc(/C=C2\CCCC3=C2N=C2SC(C)=CN2C3c2ccc(OC)cc2)cc1` (stereo unspecified), for which the growth is 76.2% (inactive).

`COc1ccc(-c2ccc3c(c2)sc2nc(-c4ccc(F)cc4)cn23)cc1`: the growth was 92% (inactive).

Turning to `O=C(C[n+]1ccccc1)c1ccc2ccccc2c1`, the growth was 101% (inactive).

`Cc1ccc(Nn2c(SCC(=O)Nc3nc(-c4ccccc4)cs3)nc(C)c2C)cc1`: the growth was 63.8% (inactive).

On to `COc1ccc(C2CC(c3cccc(Nc4ccncc4)c3)=NN2c2ccc(Cl)cc2)cc1` (stereo unspecified), for which the growth is -46.5% (active).

On to `Brc1ccc2[nH]cc(-c3nonc3-c3c[nH]c4ccccc34)c2c1`, for which the growth is 67.3% (inactive).

Take `CCOc1cc(CNc2ccc(N3CCOCC3)c(C(=O)O)c2)ccc1OC`: the growth is 106% (inactive).

For the molecule `N#Cc1c(Nc2ccccc2)nn2cc(-c3nc4ccccc4s3)c(N)nc12`, the growth was 100% (inactive).

Regarding `CCCCN(CCCC)CCc1c(C)cc(C)c(CCN(CCCC)CCCC)c1O`, the growth is 7.15% (active).

Turning to `Oc1ccc(/C=N/N=C2c3ccccc3-c3ccccc32)c(O)c1`, the growth was 71.7% (inactive).

Regarding `Nc1ccc(S(=O)(=O)Nc2ncccn2)cc1`, the growth is 105% (inactive).

With `COc1ccc(C2C(C#N)=C(N)Oc3c2ccc2ccccc32)cc1` (stereo unspecified), the growth is 22.9% (inactive).

Regarding `O=c1c2cc(F)ccc2sc2c(NCCN3CCCCC3)nc3ccccc3c12`, the growth was 57% (inactive).

Turning to `C=C1NC(=O)C(C(C)CC)NC(=O)C2CSCC(NC(=O)CCC(=O)O)C(=O)NC(Cc3ccccc3)C(=O)NC(C)C(=O)NC(CC(C)CC)C(=O)NC(C(=O)NC(Cc3ccccc3)C(=O)N3CCCC3C(=O)N2)C(C)OC(=O)C(CO)NC(=O)C(C(O)COC)N(C)C(=O)C(C(C)C)NC(=O)C(CC(C)CC)NC1=O` (stereo unspecified), the growth is -26.8% [6 µM] (active).

Turning to `Oc1c(Cl)cc(Cl)c2ccc(Cn3cc(-c4cc(F)cc(F)c4)nn3)nc12`, the growth is 2.85% (active).

In the case of `COC1C(OC(N)=O)C(O)C(Oc2ccc3c(O)c(NC(=O)c4ccc(O)c(CC=C(C)C)c4)c(=O)oc3c2C)OC1(C)C` (stereo unspecified), the growth was 74% (inactive) and 106% (inactive).

Turning to `COc1cc(-c2csc(NC(=O)Nc3ccc(Cl)cc3)n2)cc(OC)c1OC`, the growth is 2.62% (active).

Take `COC1C(=O)CCC2(CO2)C1(O)C1(C)OC1CCC(C)C` (stereo unspecified): the growth is 68% (inactive).

As for `CS(=O)(=O)Nc1cc(-c2ccc3ncnc(Nc4ccc5c(cnn5Cc5ccccn5)c4)c3c2)cnc1Cl`, the growth is 56.5% (inactive).

`CN(C)c1ccc(/C=N/n2c(-c3cc(F)c(Cl)cc3Cl)nn(CN3CCOCC3)c2=S)cc1`: the growth was 101% (inactive).

For `O=C(Nc1ccc2cc3ccc(NC(=O)N4CCCCCC4)cc3nc2c1)N1CCCCCC1`, the growth is -49.6% (active).

For the molecule `COc1ccc2c(NCCCCCCCCNc3c4ccccc4nc4cc(OC)ccc34)c3ccccc3nc2c1`, the growth was -92.3% (active).

For the molecule `Cc1cc(O)c2c(c1)C(=O)c1cc(O)cc(O)c1C2=O`, the growth is 121% (inactive) and 83.6% (inactive).

Consider `Cc1c(C(=O)N[C@@H](Cc2ccccc2)C(=O)C(=O)NCCc2ccccc2)[nH]c2ccccc2c1=O`, for which the growth was 98% (inactive).
